This is part of a sample that, as a whole, favours compounds with a hit. Of some 83,000 tested, about 20% had one in any assay.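 Single-dose data. Exposure time 48 hours. Values below 10 considered active.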 A number with no mark means an inactive call. Activity calls are given as the source filed them.
Test system: CAKI-1 renal
Assay: NCI-60 one-dose screen, 48 h (100 = growth as untreated, 0 = no growth, -100 = all killed)
Settings: 10 µM unless noted
Protocol: Growth inhibition of the CAKI-1 human tumor cell line is measured as a screen for anti-cancer activity. Cells are grown in 96 well plates and exposed to the test compound for 48 hours. Compounds are tested at a single concentration, which is 10^-5 M for most compounds. The reported endpoint is percent growth (GI% or GIPRCNT), where numbers from 0 - 100% represent growth inhibition, and numbers from -100% - 0 represent cell death. For example, a value of 40 represents 60% growth inhibition. A value of 0 means no net growth occurred over the course of the experiment. A value of -40 indicates 40% of cells at the beginning of the experiment died by the end of the experiment. A value of -100 means all cells are dead at the end of the experiment.
NCI-60 Human Tumor Cell Lines Screen was performed using the standard one-dose NCI protocol, which is described in more detail at https://dtp.cancer.gov/discovery_development/nci-60/default.htm.
Compounds with GIPRCNT values below 10 were considered active. Activity score was based on GIPRCNT using the following formula: […]
Score is 0 for GIPRCNT values of 100 or above, 50 for GIPRCNT values of 0, and 100 for GIPRCNT values of -100.

SMILES	growth
COc1cc(OCc2cccc(-c3ccccc3)c2C)cc(OC)c1CN1CCCCC1C(=O)NCCOCCOCCN (stereo not given)	92.4%
FC(F)(F)c1cccc(-c2nnn(Cc3cc(-c4cccc(Cl)c4)no3)n2)c1	98.9%
CNC1=C([N+](=O)[O-])C(c2ccc(OC)cc2)C(C#N)=C(c2ccc[nH]2)O1 (stereo not given)	92.6%
COc1ccccc1-c1nc2ccc3[nH]ncc3c2c2c1CCCC2	21.8%
O=C(CSc1nnc(-c2cc(-c3ccc(Cl)cc3)nc3ccccc23)n1-c1ccccc1)Nc1ccc(Cl)cc1	89.5%
Oc1ccc(C(c2ccc(O)cc2)c2ccc(Cl)cn2)cc1	73.5%
c1ccc(-c2nc(N3CCNCC3)c3oc(-c4ccccc4)nc3n2)cc1	-94% (active)
CC(C)(C)n1cc(-c2ccnc(NCCNS(=O)(=O)c3cccc4ccccc34)c2)c(-c2cccc(O)c2)n1	73.7%
C#CCOc1ccc(C2=NN(CCCC)C3N=C(Cl)c4ncn(CCCC)c4N23)cc1OCC#C (stereo not given)	74.3%
CCN1C(=O)N(CC)C2C1NC(=S)N2/N=C/C=C/c1ccccc1 (stereo not given)	27.2%
O=C(O)c1nn(-c2ccc(Cl)cc2)nc1N1CCCC1	97.6%
COC(=O)CCc1c(/C=C2\N=C(c3ccc[nH]3)C=C2OC)[nH]c(C)c1C(=O)OCc1ccccc1	-3.87% (active)
N#Cc1c(-c2ccc(Cl)cc2)nc(NN=Cc2cccc(Cl)c2)nc1N1CCOCC1	67.4%
O=C(Nc1ncc(Cc2ccc(Cl)cc2)s1)C1=NCCCCN1	90.5%
CN(C)C(=S)NN=C(c1ccccn1)c1ccccn1	30%
O=C1C(Nc2ccc(Br)cc2)=C(I)C(=O)c2ncccc21	18.6%
C/C(=N\NC(=O)c1ccc(C(C)(C)C)cc1)c1ccc(O)cc1O	17.1%
O=C(/C=C/c1ccc(Cl)cc1)c1ccc(Nc2ccnc3cc(Cl)ccc23)cc1	76.3%
CS(=O)(=O)c1ccc(/C(=N/NC(N)=S)c2ccc(F)cc2)cc1	94.7%
Cc1nc2c(c(-c3ccccc3)n1)Cc1c(ccc3ccccc13)O2	109%

SMILES	growth
O=C(Nc1ccccc1C(F)(F)F)C1=NCCCCN1	96.6%
O=C(CSc1nnc(-c2ccc(Cl)c(Cl)c2)n1-c1ccccc1)Nc1ccc(C(=O)/C=C/c2ccc(Cl)cc2)cc1	74.2%
COc1ccc(CNc2c3ccccc3nc3ccccc23)cc1OC	10.5%
CCOC(=O)C#Cc1c(CC(=O)OCC)nnn1[C@H]1O[C@@H](CO)[C@@H]2OC(C)(C)O[C@@H]21	-88.4% (active)
CCN(CC)c1ccc(/C=N/NC(=O)c2ccccc2Nc2ccnc(C(F)(F)F)c2)c(O)c1	56.9%
COc1ccc(-c2ccc(-c3ccc(C(=N)N)o3)o2)cc1	34.4%
c1ccc(-c2cn3nc(-c4c[nH]c5ccccc45)sc3n2)cc1	66.1%
CC/C(=C(/c1ccc(Cl)cc1)c1ccc(OCCCN(C)C)cc1)c1ccc(OC)cc1	82.3%
O=c1oc2ccccc2cc1-c1nn(-c2ccccc2)cc1/C=N/Nc1nc(-c2ccccc2)c(N=Nc2ccccc2)s1	62.8%
COc1cc(C(=O)c2c(-c3ccccc3)oc3ccccc23)cc(OC)c1O	32.7%
COc1ccc2c(O)cc3c(c2c1)[C@H](CCl)CN3C(=O)c1cc2cc(NC(=O)CCN3CCOCC3)ccc2[se]1	-26.3% (active)
COc1cc(/C=C2\C(=O)N(CCOc3cc(O)c4c(=O)cc(-c5ccccc5)oc4c3)c3ccccc32)cc(OC)c1O	59.3%
COc1ccc(S(=O)(=O)Oc2ccc(-c3sc4cc(OS(=O)(=O)c5ccc(OC)cc5)ccc4c3C(=O)c3ccc(OCCN4CCCCC4)cc3)cc2)cc1	94.1%
CCCCC#Cc1c(I)n(C2OC(CO[Si](C)(C)C(C)(C)C)C3OC(C)(C)OC32)c(=O)[nH]c1=O (stereo not given)	74.4%
Oc1cccc(-c2nc(-c3n[nH]c(=S)n3-c3ccccc3)cc3c2[nH]c2ccccc23)c1	64.6%
COC(=O)[C@@H](Cc1c[nH]c2ccccc12)NC(=O)[C@H](Cc1ccccc1)NCc1ccncc1	91.9%
COc1ccc(-c2cc(-c3ccc(N(C)C)cc3)nc(NC(=O)c3cccnc3)n2)cc1	92.6%
Cc1nn(C)c2ncnc(Nc3ccccc3Br)c12	102%
O=C(Nc1ccc2c(c1)-c1ccccc1C2)C1CC(=O)N(c2ccc3c(c2)OCO3)C1 (stereo not given)	61% [50 µM]
C=C(C[n+]1ccccc1)[C@@H]1CC[C@]2(C(=O)OC)CC[C@]3(C)[C@H](CC[C@@H]4[C@@]5(C)CCC(=O)C(C)(C)[C@@H]5CC[C@]43C)[C@@H]12	83.5%

— PubChem BioAssay (NCI)
